PubChem BioAssay (NCATS)
Results filed as inconclusive are left out. The source made the active and inactive calls. The call rests on the fitted dose curve; in most records, active means well fitted inhibition curve with a large enough effect; inconclusive means small, poorly fitted or top-dose-only effect; inactive means flat fitted curve, though single readings scatter.

Target: Calcium and integrin-binding protein 1 (Homo sapiens) (UniProt Q99828)
Test: Primary qHTS for Identification of Calcium Integrin Binding Protein 1 (CIB1) Competitor (AID 1508620);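 further: GST tagged CIB1 binding a fluorescein labelled alphaIIb integrin peptide tracer; top concentration of the series differs between compounds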
Details: CIB1-GST / FITC-alphaIIb peptide fluorescence polarization; series mostly up to 114 µM; activity change, negative = inhibition: at the top concentration
Method in brief: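 CIB1-GST (1 uM final) and compound incubated 15 min at room temperature before adding FITC-alphaIIb peptide tracer (100 nM final). Competition for binding read by fluorescence polarization (ex 480, em 540) after another 15 min at room temperature.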
On the % scale 0 is the no-effect control and ±100 the full control effect.

Calcium and integrin-binding protein 1 (Homo sapiens), sequence (Q99828 whole entry, looked up): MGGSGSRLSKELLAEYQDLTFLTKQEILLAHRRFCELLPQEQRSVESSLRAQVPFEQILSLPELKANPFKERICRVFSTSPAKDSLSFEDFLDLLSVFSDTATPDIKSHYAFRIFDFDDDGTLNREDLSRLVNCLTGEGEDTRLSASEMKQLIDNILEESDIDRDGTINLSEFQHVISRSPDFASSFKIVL

SMILES	activity change, negative = inhibition	Potency
FC(F)(F)c1ccccc1-c1nc(NCc2ccc(-c3cccnc3)cc2)c2sccc2n1	-2% (inactive)	–
CS(=O)(=O)c1ccc(C(=O)OCC(=O)N2CCN(C3CCCCC3)CC2)cc1[N+](=O)[O-]	-19.2% (inactive)	–
Cc1cc(N[S+](=O)([O-])c2ccc(NC(=O)Cc3ccc(F)c(C(F)(F)F)c3)cc2)no1	-10.4% (inactive)	–
O=C(Nc1ccc(Cl)c(Cl)c1)Nc1nnc(Br)s1	1.17% (inactive)	–
COc1cc(O)c(C(CC(=O)N2CCC[C@@H](C)C2)c2ccc3c(c2)OCO3)c(OC)c1 (stereo not given in full)	1.86% [at 228 µM] (inactive)	–
Cc1ccc(-c2nccc(=O)n2CC(=O)NCCc2ccccc2)cc1	9.6% (inactive)	–
CC(Nc1ncnc2ccc(-c3ccc4c(c3)OCO4)cc12)c1ccco1 (stereo not given)	-0.794% (inactive)	–
COc1cc(O)c(C(CC(=O)N2CCCCCC2)c2ccc3c(c2)OCO3)c(OC)c1 (stereo not given)	-2.69% [at 228 µM] (inactive)	–
O=C(Cc1ccccc1)Nc1ncnc2c1C(c1ccccc1)c1c(ccc3ccccc13)O2 (stereo not given)	7.96% (inactive)	–
Cc1cc(C)nc(NC(=S)N2CCN(C3=Nc4ccccc4Oc4ccccc43)CC2)c1	-7.85% (inactive)	–
O=S(=O)(Nc1nccs1)c1ccc(NCc2ccccc2O)cc1	-11% (inactive)	–
COc1ccc(C2Nc3ccccc3C(=O)N2Cc2ccncc2)cc1COc1c(C)cc(NC(C)=O)cc1C (stereo not given)	2.95% (inactive)	–
O=C1Cc2cc(S(=O)(=O)N3CCN(c4ccc(C(F)(F)F)cc4)CC3)ccc2N1	8.27% [at 228 µM] (inactive)	–
COc1ccc(C2Nc3ccccc3C(=O)N2CC(C)(C)C)cc1COc1ccc(NC(C)=O)cc1 (stereo not given)	5.56% (inactive)	–
Cc1cc2c(s1)c1cnn(Cc3ccc(C(C)C)cc3)c(=O)c1n2C	1.25% (inactive)	–
COc1cccc(CC(=O)Nc2nc(-c3ccc4c(c3)CCN4C(=O)c3ccccc3C)c(C)s2)c1	-5.99% (inactive)	–
COc1cc(F)c(S(=O)(=O)N2CCN(S(=O)(=O)c3cccc(NC(C)=O)c3)CC2)c(F)c1	-4.54% (inactive)	–
CC(Nc1nc(-c2ccccc2C(F)(F)F)nc2ccccc12)c1ccc(-c2cccc(C(F)(F)F)c2)cc1 (stereo not given)	4.58% (inactive)	–
N#CC1=C(Nc2nc3ccccc3o2)OC2=C(C(=O)CCC2)C1c1[nH]ncc1Cl (stereo not given)	-8.19% (inactive)	–
Cc1cc(NS(=O)(=O)c2ccc(N(C)C(=O)Cc3ccc(Cl)c(Cl)c3)cc2)no1	-10.6% (inactive)	–

SMILES	activity change, negative = inhibition	Potency
O=C(O)c1ccc(CSc2nnc(-c3cccc(S(=O)(=O)NC4CCCC4)c3)n2-c2ccc(F)cc2)cc1	1.49% (inactive)	–
Oc1cccc2cc(CNc3ccccc3F)cnc12	-11.9% (inactive)	–
COc1cc(NC(=O)C(OC(=O)CNC(=O)c2ccccc2)c2ccccc2)c(OC)cc1Cl (stereo not given)	1.25% (inactive)	–
O=C(O)c1ccc(CSc2nnc(-c3cccc([S+](=O)([O-])NC4CCCC4)c3)n2-c2ccccc2)cc1	-3.25% (inactive)	–
CCOC(=O)C1CCN(C(=O)C(C)(C)NC(=O)Nc2cccc(C(=O)OC)c2)CC1	-16.4% (inactive)	–
COc1ccc(NC(=O)C(OC(=O)CNC(=O)c2ccccc2)c2ccccc2)cc1F (stereo not given)	2.77% (inactive)	–
Cc1nc(C(C)N(C)c2ncnc3ccc(-c4ccc5c(c4)OCO5)cc23)cs1 (stereo not given)	-3.3% (inactive)	–
COc1ccc(C2c3c(n(Cc4ccccc4)cnc3=N)Oc3ccc4ccccc4c32)cc1OC (stereo not given)	3% (inactive)	–
Cc1csc(CNc2ncnc3ccc(-c4ccc(C(=O)O)o4)cc23)n1	-17.5% (inactive)	–
c1ccc(CNc2nc(-c3cccs3)nc3ccccc23)cc1	-1.12% (inactive)	–
FC(F)(F)c1ccccc1-c1nc(NCc2ccc(-c3ccc4c(c3)OCCO4)cc2)c2ccccc2n1	7.58% (inactive)	–
O=C(Nc1ccc(Cl)c(Cl)c1)Nc1nc(-c2ccncc2)cs1	-5.61% (inactive)	–
CCNC(=O)c1ccc(-c2ccc3ncnc(NCC(C)(C)C)c3c2)o1	-8.62% (inactive)	–
O=C(O)c1cccc(-c2cccc(-c3nn4c(=O)cc(N5CCNCC5)nc4s3)c2)c1	0.795% (inactive)	–
N#Cc1nc(Nc2cccc(Cl)c2)c2ncn(C3CCCC3)c2n1	7.83% (inactive)	–
O=C(Nc1cncc(NC(=O)c2cccs2)c1)c1cccs1	1.62% (inactive)	–
COc1ccc(S(=O)(=O)N2CCN(S(=O)(=O)c3ccc4c(c3)OCCO4)CC2)cc1	–	inactive
c1nc(OCc2cnc[nH]2)c2cc(-c3ccc4c(c3)OCO4)ccc2n1	-1.62% (inactive)	–
O=C1CCCC2=C1C(c1[nH]ncc1Cl)NC(=NCc1ncc[nH]1)N2 (stereo not given)	-3.83% (inactive)	–
Cc1cc(C)nc(NC(=S)N2CCN(c3cccc4cnccc34)CC2)c1	-9.88% (inactive)	–
